Data: the OligoGym collection

biological target: KRT75; test: pooled miR-30 sensor sort-seq; sequence = guide strand; conditions: shRNA
Also: reference of the scale not given here.

| Sequence | sensor-assay potency score (higher = more potent) |
| --- | --- |
| TTCATCTTCGTACCTGACTTTG | -1 |
| TATTGTGCTTTGACCTCGGCGA | -0.108 |
| TCAACCTGCACTCCTCGCCTTC | -1.25 |
| TTGCAAGCTGGAACACTGCTTC | 0.132 |
| TTGTGCTTTGACCTCGGCGATG | -1.35 |
| ATAGGCAGCATCTACGTCCTTT | -0.0293 |

biological target: KRT79; test: as above; conditions: shRNA

| Sequence | sensor-assay potency score (higher = more potent) |
| --- | --- |
| TTAACCTTCCCTCCCATCCTAC | -1.2 |
| TTCTCTGCAGCAGTGTGCTTGT | -0.0157 |
| TTTGTGGAGTATGTTTGCCGAG | -0.673 |
| TCGCTCTCCAGAAGCTTGCGGT | -0.966 |
| TTTGCCATGCAGATCCATCCGG | -0.203 |
| TTCATCCTCGTACTTGTTCTTG | -0.726 |
| ATTTGTGCTGAATCCACCCTTG | 0.32 |
| TTGAGCACCACAAACTCGTTCT | 0.422 |
| TTGCCATGCAGATCCATCCGGC | -0.416 |
| TTGCCAGTCACAGAAATGCTGA | -0.931 |
| TTGATTTCATCCTCGTACTTGT | 0.185 |
| TTGACCGTAGTGGTCTTCCGCA | -0.477 |

biological target: KRT85; test: as above; conditions: shRNA

| Sequence | sensor-assay potency score (higher = more potent) |
| --- | --- |
| TCCCTCTGTAGGAACATCCAGA | -1.53 |
| TTGCTCTCGCAGCAGCGCTGGT | -1.3 |
| ATCTTGACTATGACCGAGGTGT | -0.378 |
| TTGAAACACAGATCGAGACAAC | -0.784 |
| TATTTTGGAGCTAAGTAGGAGT | -0.047 |
| TTCACTGAATAGCAAGACCTGT | -0.614 |
| AACATCGTCATACTGAGCCTTG | -0.503 |
| TTTATTGAAACACAGATCGAGA | -0.788 |
| TTGACTATGACCGAGGTGTCTG | -0.0564 |
| TTCTTTAGAACGACAAACTCAT | 0.238 |
| TTCTGGTAGAACTGCCACTTGG | -1.54 |
| TAGAACGACAAACTCATTCTCT | 0.106 |

biological target: KRT86; test: as above; conditions: shRNA

| Sequence | sensor-assay potency score (higher = more potent) |
| --- | --- |
| ACGGGTGACAATGTCATCGTAC | -0.601 |
| TAGTAGTGCCCACCACCACGTT | -1.34 |
| TCGTACTGTGCCTTGATCTCGG | 0.0587 |
| TTTATTGGAAACACAGAGTGAA | 0.556 |
| TTGCTGTTGCTGGGGACGCTAC | -1.52 |
| TGACAATGTCATCGTACTGTGC | -0.56 |
| AATGTCATCGTACTGTGCCTTG | -0.754 |
| TTGATCTCGGCAATGATGCAGT | -0.0305 |
| TTATTGGAAACACAGAGTGAAA | -1.53 |
| TTAGTTTTTCAGAAGCTCTTGA | 0.521 |
